Assay outcomes (PubChem)
In the library only some 2.8% were active in any assay of this set; here they are far more common.
HTT ATP protect: protects HTT-Q103 PC12 cells, measured by ATP; AID 1471; PC12 HTT-Q103 induced, cytoprotection, ATP luminescence, 40 h; Potency, µM (doses to about 56.4 µM), hits mostly activators; 230,000 compounds, 0.14% hits; note: nearly all actives have a fitted effect of over 45% in size
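Compounds added alongside 100 nM tebufenozide, which induces toxic Q103 huntingtin exon 1-GFP in stable PC12 cells; surviving cells quantified by luminescent ATP measurement. Medium: phenol red-free DMEM, 5% equine and 5% calf serum.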
HTT aggregate: mutant huntingtin aggregation inhibition; PC12 HttQ103-GFP aggregates, Acumen cytometry, 40 h; Potency, µM (doses to about 46.1 µM), usual class: inhibitors; 220,000 compounds, 1.1% hits; note: nearly all actives have a fitted effect of over 60% in size
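Quantitative HTS on tebufenozide-induced (100 nM) PC12 cells stably expressing polyQ103 Huntingtin exon 1–GFP. Reduction of bright GFP aggregates, detected by laser scanning cytometry after lysis, identified actives across the titration.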
HepG2 viability: counter-screen for TGF-b inhibitors: cytotoxicity in HepG2 cells. HepG2 CAGA-GFP viability, ATP luminescence, 18 h. Potency, µM (doses to about 46.1 µM), usual class: cytotoxic. 410,000 compounds, 0.76% hits. AID 588856
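HepG2 CAGA-GFP cells (1000/well, DMEM with 1% FBS) received compound, then TGF-beta at 500 pg/mL final, and were incubated 18 hours at 37 degrees C. Viability was read by CellTiter-Glo luminescence. Media-only wells were set as complete cell-killing and DMSO as no toxicity.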
ATXN2 expr inh: inhibitors of ATXN2 expression. HEK-293 ATXN2-luciferase reporter, luminescence, 24 h. 360,000 compounds, 0.72% hits. Potency, µM (series often up to 57 µM), hits mostly inhibitors; note: nearly all actives have a fitted effect of over 55% in size
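qHTS (up to 57 uM final) was run with 24 h compound exposure of reporter cells at 37 °C. Each well was multiplexed: SteadyGlo luminescence measured ATXN2-luciferase expression after a fluorogenic Gly-Phe-AFC viability readout (25 uM final).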
ATXN viability: cell viability loss in ATXN counter-screen; S2 cells (HEK-293 line with an ATXN2-luciferase reporter) viability, CellTiter-Fluor protease fluorescence, 24 h; Potency, µM (highest dose often 56.7 µM), usual class: cytotoxic; 400,000 compounds, 0.49% hits; AID 651635; note: nearly all actives have a fitted effect of over 40% in size
TGFb SMAD3 inh: TGF-b pathway inhibition; HepG2 CAGA-GFP TGF-b/SMAD3 reporter, GFP fluorescence, 18 h; TGF-beta stimulated, 500 pg/mL final; Potency, µM (titrated, usually from 46.1 µM), hits mostly inhibitors; 410,000 compounds, 1.2% hits; AID 588855; note: nearly all actives have a fitted effect of over 65% in size
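Read-out: total well GFP (ex488/em500-530) summed from mean per-cell fluorescence. Cells: HEPG2 CAGA-GFP, 1% FBS DMEM, 18 h at 37 degrees C with 500 pg/mL final TGF-beta. Unstimulated wells served as the full-inhibition control; stimulated DMSO wells = 0%.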
Each line names hits and unclear results; the compound was inactive in the other large screens; ! = not active in a repeat. Calls come from the whole dose curve; as a rule, active = well fitted curve in the direction sought with a large enough effect; inconclusive = small, poorly fitted or top-dose-only effect, or another doubt; inactive = no such curve, though single readings can be large; an effect the other way counts as inactive or inconclusive.

C[N+](C)(C)c1ccc(/C=C/c2ccnc3ccccc23)cc1	TGFb SMAD3 inh inconclusive (no result: HTT ATP protect, HTT aggregate, ATXN2 expr inh, ATXN viability)
CCN(CC)CCCNC(=O)c1oc2c(c1C)-c1nn(Cc3ccc(Cl)cc3)cc1CC2	HepG2 viability 13µM (no result: HTT ATP protect, HTT aggregate, ATXN2 expr inh, ATXN viability)
CCOc1ccc(N2CC(c3nc4ccccc4n3Cc3ccccc3F)CC2=O)cc1 (stereo unspecified)	TGFb SMAD3 inh inconclusive (no result: HTT ATP protect, HTT aggregate)
Cc1c(C#N)c(NC(=O)CCl)n(Cc2ccccc2)c1C	HTT aggregate 4µM, ATXN2 expr inh 11µM, ATXN viability 8.4µM, TGFb SMAD3 inh inconclusive
COc1ccc(CN([C@H](CO)CC(C)C)S(=O)(=O)N(Cc2ccccc2)[C@H](CO)CC(C)C)cc1	HepG2 viability 11µM!, ATXN2 expr inh inconclusive, TGFb SMAD3 inh inconclusive (no result: HTT ATP protect, HTT aggregate, ATXN viability)
Cc1ccc(F)cc1CNC(=O)c1sc2ncnc(NCC3CCCO3)c2c1C (stereo unspecified)	none (no result: HTT ATP protect, HTT aggregate, HepG2 viability, ATXN2 expr inh, TGFb SMAD3 inh)
c1ccc(CNc2nc(NCCOc3ccccc3)c3sccc3n2)cc1	HepG2 viability 11.2µM, ATXN2 expr inh 28.2µM, TGFb SMAD3 inh inconclusive (no result: HTT ATP protect, HTT aggregate, ATXN viability)
Cc1cc(C)c2nccc(C)c2c1	none (no result: HTT ATP protect, HTT aggregate, ATXN2 expr inh, ATXN viability)
COC(=O)c1cc(C(=O)OC)n(Cc2ccc(F)cc2)c1C	none
Cc1cc(C)c2sc(N(Cc3cccnc3)C(=O)CCS(=O)(=O)c3ccccc3)nc2c1	HepG2 viability 7.08µM, TGFb SMAD3 inh 2.51µM (no result: HTT ATP protect, HTT aggregate, ATXN2 expr inh, ATXN viability)
Cc1ccc(NC(=O)CNC(c2ccccc2)c2ccccc2)c(F)c1	TGFb SMAD3 inh inconclusive (no result: ATXN2 expr inh)
O=C(NCc1ccncc1)C12C[C@H]3C[C@@H](C1)CC(c1ccc(Cl)cc1)(C3)C2	none (no result: HTT ATP protect, HTT aggregate, HepG2 viability, ATXN viability, TGFb SMAD3 inh)
COc1ccc(F)cc1-c1cc(NC=O)c2ncc(-c3cccc(C(=O)N(C)C)c3)n2c1	ATXN2 expr inh 25µM, ATXN viability inconclusive (no result: HTT ATP protect, HTT aggregate)
COc1ccc(C2/C=C\CN(C(=O)C3CC3)C(C)C(=O)N2Cc2ccc(F)cc2)cc1 (stereo unspecified)	TGFb SMAD3 inh inconclusive (no result: HTT ATP protect, HTT aggregate, ATXN2 expr inh, ATXN viability)
CCOC(=O)N(C)c1c(CC)nc2c(OCc3ccc(Cl)cc3Cl)cccn12	ATXN2 expr inh inconclusive, ATXN viability inconclusive (no result: HTT ATP protect, HTT aggregate)
CCOc1ccccc1N1CC(c2nc3ccccc3n2CCOc2ccc(OC)cc2)CC1=O (stereo unspecified)	HepG2 viability 13µM, ATXN2 expr inh inconclusive, ATXN viability 32µM, TGFb SMAD3 inh inconclusive (no result: HTT ATP protect, HTT aggregate)
COc1ccc(Nc2ncnc3ccccc23)cc1	HTT aggregate 11.2µM
Cc1cccc(C)c1NC(=O)COC(=O)Cc1ccsc1	HTT aggregate 20µM
Cc1occc1C(=O)NCCN1Cc2ccccc2OC(c2ccccc2F)C1 (stereo unspecified)	none (no result: HTT ATP protect, HTT aggregate, HepG2 viability, ATXN2 expr inh, TGFb SMAD3 inh)
CCOC(=O)c1c(-c2ccccc2)oc2cc(CN(C)C)c(O)c(CN(C)C)c12	ATXN2 expr inh 14.1µM (no result: HTT ATP protect, HTT aggregate)
COc1ccccc1CNc1nc(NCc2ccccc2)nc2ccsc12	ATXN2 expr inh inconclusive, ATXN viability inconclusive, TGFb SMAD3 inh 17.8µM (no result: HTT ATP protect, HTT aggregate)
COc1cccc(C2CC(C(F)(F)F)n3ncc(C(=O)NCc4ccco4)c3N2)c1 (stereo unspecified)	HTT aggregate 2.8µM, TGFb SMAD3 inh inconclusive
Cc1c(C(=O)O)sc2nc(-c3cccs3)cc(C(F)(F)F)c12	none (no result: HTT ATP protect, HTT aggregate)
Cc1cc(C)cc(CC(Cc2nc3ccccc3[nH]2)c2nc3ccccc3[nH]2)c1 (stereo unspecified)	HTT aggregate 22µM, ATXN2 expr inh inconclusive, ATXN viability inconclusive, TGFb SMAD3 inh inconclusive
COc1cccc(NC(=S)/C(=C(\[O-])c2cc(C)n(-c3ccccc3F)c2C)[n+]2ccc(N(C)C)cc2)c1	HTT aggregate 13µM, ATXN2 expr inh inconclusive, ATXN viability inconclusive, TGFb SMAD3 inh inconclusive
CCCc1ccc(S(=O)(=O)N2CCC(c3nnc(-c4cccc(C)c4)o3)CC2)cc1	ATXN2 expr inh 10µM, TGFb SMAD3 inh inconclusive (no result: HTT ATP protect, HTT aggregate, ATXN viability)
COc1ccc2cc1Oc1ccc(cc1)C[C@@H]1c3c(cc(OC)c4c3Oc3cc5c(cc3O4)CCN[C@H]5C2)CCN1C	none (no result: HTT aggregate, HepG2 viability, ATXN2 expr inh, ATXN viability, TGFb SMAD3 inh)
Cc1ccc(CNC(=O)c2cnn3c(C)c(Cc4c(F)cccc4Cl)c(C)nc23)cc1	ATXN viability inconclusive (no result: HTT ATP protect, HTT aggregate)
O=C(Cc1ccc(OCc2ccccn2)cc1)NO	none (no result: HTT ATP protect, HTT aggregate, ATXN2 expr inh, ATXN viability)
O=C(Nc1nc(-c2ccc(F)cc2)cs1)c1cnccn1	HTT aggregate 10µM
Cn1ncc2c(Nc3ccc(Cl)c(Cl)c3)ncnc21	ATXN viability inconclusive (no result: HTT ATP protect, HTT aggregate, ATXN2 expr inh)
